# High-throughput results from PubChem.
# NSD2 inh: NSD2 (human) methyltransferase inhibition; O96028; NSD2 peptide methylation, AlphaScreen, 120 min; inhibition, % at 12.5 µM; 0.54% of 310,000 active; in the data active = inhibition above about 50%
# Target sequence (O96028 whole entry, looked up): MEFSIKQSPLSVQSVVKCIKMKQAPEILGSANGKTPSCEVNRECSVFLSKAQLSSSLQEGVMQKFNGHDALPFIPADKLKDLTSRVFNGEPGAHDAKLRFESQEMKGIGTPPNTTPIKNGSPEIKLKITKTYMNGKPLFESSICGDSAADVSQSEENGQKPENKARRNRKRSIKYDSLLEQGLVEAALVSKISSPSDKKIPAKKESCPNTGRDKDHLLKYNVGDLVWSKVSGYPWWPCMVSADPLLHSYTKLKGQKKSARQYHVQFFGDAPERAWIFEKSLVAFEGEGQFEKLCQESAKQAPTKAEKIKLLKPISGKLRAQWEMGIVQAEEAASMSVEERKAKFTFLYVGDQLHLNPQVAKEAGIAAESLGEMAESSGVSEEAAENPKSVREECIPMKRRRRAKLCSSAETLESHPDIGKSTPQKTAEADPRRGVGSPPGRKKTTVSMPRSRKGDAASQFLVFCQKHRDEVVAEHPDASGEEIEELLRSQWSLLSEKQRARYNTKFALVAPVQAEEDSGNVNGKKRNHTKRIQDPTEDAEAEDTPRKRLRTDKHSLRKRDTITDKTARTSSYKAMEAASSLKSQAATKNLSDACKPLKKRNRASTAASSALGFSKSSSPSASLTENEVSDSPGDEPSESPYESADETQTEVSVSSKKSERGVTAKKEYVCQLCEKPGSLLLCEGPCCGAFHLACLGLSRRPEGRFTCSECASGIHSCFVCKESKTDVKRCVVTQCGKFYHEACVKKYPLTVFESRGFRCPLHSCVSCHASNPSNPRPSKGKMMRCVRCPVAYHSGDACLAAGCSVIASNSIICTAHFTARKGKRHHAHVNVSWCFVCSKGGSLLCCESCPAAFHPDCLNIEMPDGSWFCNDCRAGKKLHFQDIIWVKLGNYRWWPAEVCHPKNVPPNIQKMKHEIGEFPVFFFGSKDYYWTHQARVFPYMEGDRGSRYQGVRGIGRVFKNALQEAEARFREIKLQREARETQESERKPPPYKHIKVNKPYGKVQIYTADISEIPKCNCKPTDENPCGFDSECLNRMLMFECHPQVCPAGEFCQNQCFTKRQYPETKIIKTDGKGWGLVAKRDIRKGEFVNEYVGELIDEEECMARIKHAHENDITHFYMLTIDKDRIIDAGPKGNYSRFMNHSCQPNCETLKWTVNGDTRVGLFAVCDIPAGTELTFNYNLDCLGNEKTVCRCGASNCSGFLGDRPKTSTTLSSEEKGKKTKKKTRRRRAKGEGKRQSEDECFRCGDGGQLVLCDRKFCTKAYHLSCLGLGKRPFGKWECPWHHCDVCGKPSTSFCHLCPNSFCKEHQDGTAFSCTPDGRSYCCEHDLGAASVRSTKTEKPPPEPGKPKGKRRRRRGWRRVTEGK
# CASP6 VEID inh: caspase-6 (human) enzyme inhibition. P55212. purified caspase-6, Z-VEID-R110 cleavage fluorescence. inhibition, % at 12.5 µM. 0.53% of 350,000 active. AID 686996;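 active = mean inhibition across replicates at least about 35%, with every replicate also reaching that limit, limit read from the data; inconclusive = only one of the two criteria met; inactive = neither criterion met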
# RAD52 anneal inh: inhibitors of human RAD52 DNA annealing. P43351. recombinant RAD52 DNA annealing, FRET fluorescence. inhibition, % at 18.7 µM. 0.46% of 360,000 active. AID 651710;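 active = every replicate showing at least 50% inhibition; inconclusive = mean inhibition at least 50% but not in every replicate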
# Ecoli rRNA inh: selective bacterial rRNA inhibition in E. coli; E. coli WT GFP vs humanized-ribosome RFP mutants, fluorescence, 24 h; hits give low values; DMSO median 0, no signal -100; GFP signal change (wild-type ribosome), % (no concentration beside the values); 1.6% of 350,000 active; AID 720706;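 active = significant combined selectivity score with lowered wild-type GFP, culture density cut under 30%, mutant RFP and density less affected; inactive = any of these conditions unmet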
# AF4-AF9 inh: inhibitors of human MLL-AF4/AF9 interaction | P42568 | AlphaScreen, biotin-AF4 peptide binding to FLAG-AF9 | inhibition, % at 10 µM | 0.47% of 350,000 active | AID 651704;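 active = every replicate reaching a set inhibition limit, whatever the replicate mean, cut at about 25% in these data; inconclusive = mean inhibition reaches that limit but some replicates miss it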
# Hits are given with their value; - = inactive; ? = inconclusive; . = no result shown. A selection: hits, their analogues and other compounds. The true share with any hit is near 2.5%.
SMILES,NSD2 inh,CASP6 VEID inh,RAD52 anneal inh,Ecoli rRNA inh,AF4-AF9 inh
COc1ccc(C(=O)/C=C/c2ccccc2)c(OC)c1,.,-,-,-,-
COc1ccc(COC(=O)C2=C(C)NC(=O)NC2c2ccc(OC)c(OC)c2)cc1 (centres undefined),-,-,-,-,-
COc1cccc(/C=C2\CCc3ccccc3C2=O)c1,-,-,-,-,-
COc1cccc(C(=O)Oc2c(Br)cc(Br)cc2/C=N/NC(=O)c2cc(C)[nH]n2)c1,.,-,-,-20,-
Cc1noc(C)c1NC(=O)Nc1ccc2c(c1)C(=O)N(C)[C@@H]1CC[C@H](CC(=O)NCc3ccc(Cl)cc3)O[C@@H]1CO2,.,-,-,-,-
CC1=C2[C@@H](c3ccccc3)OB(O)C[C@@H]2[C@@H]2C(=O)N(Cc3ccccc3)C(=O)[C@@H]2C1,.,-,-,.,-
Cc1ccc(-c2cc(C(=O)NCC3CCCO3)no2)cc1 (centres undefined),-,.,.,.,.
O=C1N[C@@H](Cc2ccccc2)C(=O)N2[C@@H]1C[C@@H](C(=O)NCc1ccc(F)cc1)[C@H]2c1ccc(O)cc1,.,-,-,.,-
COC(=O)CC1OCC=C2CN3CCC45C6=CC(=O)C(=O)C([N+](=O)[O-])=C6NC4C1C2CC35 (centres undefined),.,69,-,-,-
CCOC(=O)C1=CNS(=O)(=O)NC1CCc1ccccc1 (centres undefined),.,-,-,-22,-
COc1ccc(S(=O)(=O)N(C)C[C@H]2OCCCC[C@H](C)Oc3ccc(NC(=O)Nc4cccc5ccccc45)cc3C(=O)N([C@@H](C)CO)C[C@H]2C)cc1,.,-,-,-,-
CCCNC(=O)N1CC2(CN(Cc3ccc(OC)cc3)C2)c2c(n(C)c3cc(OC)ccc23)[C@H]1CO,.,.,.,-,36
CCNC(=S)SCCOc1ccccc1C,-,-,-,-34,-
O=C(c1cccnc1)N1CC(=O)N2[C@H](CO)[C@H](c3ccc(C#CCC4CCCC4)cc3)[C@@H]2C1,.,-,-,-,-
COCCN(C(=O)CSc1nnc(C(F)(F)F)n1C)c1c(N)n(CC(C)C)c(=O)[nH]c1=O,-,.,.,.,.
CCOc1ccc2oc(C(=O)NCC(c3ccco3)N(C)C)c(C)c2c1 (centres undefined),-,-,-,-,-
COCCNC(=O)C[C@H]1C[C@H]2c3cc(NC(=O)c4ccc5c(c4)OCO5)ccc3O[C@H]2[C@H](CO)O1,.,-,-,-,-
CCCN(C)C[C@H]1Oc2cc(C3=CCCC3)ccc2S(=O)(=O)N([C@@H](C)CO)C[C@@H]1C,.,.,.,-,.
COC(C(=O)Nc1ccnn1C1CCN(Cc2ccc(C)s2)CC1)c1ccccc1 (centres undefined),-,-,-,-,-
Fc1ccc(NC(=S)Nc2cc(-c3ccccc3)[nH]n2)cc1Cl,-,-,-,-54,-
C[C@H]1CN([C@@H](C)CO)C(=O)c2cccc(NC(=O)Nc3ccc4c(c3)OCO4)c2O[C@@H]1CN(C)S(=O)(=O)c1ccc(F)cc1,.,-,-,-,-
Cc1cccc(N(C(=O)Nc2ccc(Cl)cc2)C2=NCC(C)S2)n1 (centres undefined),-,-,-,-28.7,-
C[C@@H]1CN([C@H](C)CO)C(=O)c2cc(N(C)C)ccc2O[C@H]1CN(C)Cc1ccc(-c2ccccc2)cc1,.,-,-,-,50
CCOC(=O)C1=C(C)NC2=C(C(=O)c3ccccc32)C1c1cccc2ccccc12 (centres undefined),.,-,-,-19,-
Cc1noc(C)c1NC(=O)Nc1ccc2c(c1)C(=O)N([C@@H](C)CO)C[C@@H](C)[C@@H](CN(C)Cc1ccc(Cl)c(Cl)c1)O2,.,.,.,-,.
SMILES,NSD2 inh,CASP6 VEID inh,RAD52 anneal inh,Ecoli rRNA inh,AF4-AF9 inh
O=C(Nc1ccc(Oc2ccccc2)cc1)c1csc([C@@H]2O[C@H](CO)[C@@H](O)[C@H]2O)n1,-,-,-,-30.8,-
C[C@@H]1CCCCO[C@@H](CN(C)S(C)(=O)=O)[C@H](C)CN([C@H](C)CO)C(=O)c2cc(NC(=O)Nc3cccc4ccccc34)ccc2O1,.,-,-,-,-
CCCNC(=O)N[C@H]1CC[C@H](CC(=O)NCCc2ccccc2)O[C@@H]1CO,.,-,-,-,-
Cc1cccc(-c2ccc([C@@H]3[C@H]4CN(C(=O)CN5CCOCC5)CC(=O)N4[C@H]3CO)cc2)c1,.,-,-,-,-
COc1ccc2cc(CN(CC3CCCO3)S(=O)(=O)c3ccccc3Cl)c(=O)[nH]c2c1 (centres undefined),-,-,-,-36,.
Cc1ccc(Cn2c(N/N=C/c3ccncc3)nc3c2c(=O)n(C)c(=O)n3C)cc1,-,-,-,-,-
C#CCOCCOCCOCCNc1nc(N2CCN(C(=O)C([C@@H](C)O)n3cc([C@@H](N)CCCCN)nn3)CC2)nc(N2CCN(C(=O)[C@H](CC(N)=O)n3cc(C(N)[C@@H](C)CC)nn3)CC2)n1 (some centres undefined),.,-,-,-,-
Clc1ccc2[nH]c3c(NCCCN4CCOCC4)ncnc3c2c1,-,.,.,.,.
COc1cc(/C=C(\CC(=O)O)c2nc3ccccc3s2)cc(OC)c1O,-,-,-,-,-
COc1cc(N(C(C)=O)c2ccc(O)cc2)c2ncccc2c1,-,-,-,.,-
CC(C)CC#Cc1ccc2c(c1)O[C@H](CN(C)C(=O)c1ccccn1)[C@@H](C)CN([C@@H](C)CO)S2(=O)=O,.,-,-,-,-
O=C(NCC[C@H]1CC[C@H](NS(=O)(=O)c2ccc(Cl)cc2)[C@H](CO)O1)Nc1ccc(F)cc1,.,-,-,-,30
C#CCOCCOCCOCCNc1nc(N2CCN(C(=O)[C@H](CC(N)=O)n3cc(C(N)[C@@H](C)CC)nn3)CC2)nc(N2CCN(C(=O)[C@H](CCCCN)n3cc([C@@H](N)CC(N)=O)nn3)CC2)n1 (some centres undefined),.,-,-,-,-
COc1ccc(-c2ccc3c(c2)O[C@H](CN(C)C(C)=O)[C@H](C)CN([C@@H](C)CO)S3(=O)=O)cc1,.,-,-,-,-
Cc1ccc(/C=C2/C(=O)ON=C2c2ccccc2)o1,-,60,-,-,-
CNC[C@@H]1OCCCC[C@H](C)Oc2ccc(NS(=O)(=O)c3c(C)noc3C)cc2C(=O)N([C@@H](C)CO)C[C@@H]1C,.,.,.,-,.
CCc1cccc(NC(=O)CCc2c(C)nn(-c3ccc(N4CCCCC4)nn3)c2C)c1,-,-,-,-32,-
Cc1nn(-c2ccccc2)c2nc(C(F)(F)F)[nH]c(=O)c12,-,-,-,-,-
Cc1nc2c(C#N)c[nH]n2c(=O)c1Cc1ccccc1,-,.,-,-22,-
COCCn1c(SCC(=O)Nc2cc(C)on2)nnc1-c1ccccc1,-,-,-,-,34
C/C(=N\S(=O)(=O)c1ccc(C)cc1)N1CCN(S(=O)(=O)c2ccccc2)C1C(C)C (centres undefined),-,-,-,-27,-
C[C@H](CO)N1C[C@H](C)[C@H](CN(C)Cc2ccc3c(c2)OCO3)OCCCC[C@H](C)Oc2ccc(NC(=O)Nc3ccccc3)cc2C1=O,.,-,56,-,-
CCCNC(=O)N1C[C@H](C)[C@H](OC)CN(C)C(=O)c2ccc(NC(=O)CC)cc2OC[C@H]1C,.,-,-,-,-
O=C1Cc2ccccc2C(=O)N1Nc1ccccc1,.,49,-,-,-
Oc1cccc(/C=N/Nc2ncnc3c2ncn3Cc2ccccc2)c1,-,.,.,.,.
COc1ccc(F)cc1C1=CC(=O)C[C@H](c2ccc3c(c2)OCO3)C1,.,52,-,-,-
NC(=O)c1ccccc1N/C=C/C(=O)c1ccco1,-,.,.,.,.
Cc1cc(Cl)nc(-n2nc(C)cc2C)n1,-,-,-,-32.4,-
O=S(=O)(Nc1ccc(C(O)(C(F)(F)F)C(F)(F)F)cc1)c1ccc(S(=O)(=O)c2ccccc2)s1,-,.,.,.,.
